Rows were chosen to be rich in hits. Some 2.1% of all compounds tested hit in one or more screens of this group.
HNF4A DNA FP – change in binding of human HNF4 alpha to DNA; 360,000 tested, 0.3% active; activity change, % at 10 µM; HNF4a-FITC DNA binding, fluorescence polarization, 1 h; in the data active = activity change above about 30%, passing the limit was not always enough
Myeloid diff MLP – compounds promoting myeloid differentiation. AID 624256. ER-HoxA9 myeloid progenitors, lysozyme-GFP differentiation, flow cytometry. calls only at 10 µM. 360,000 tested, 1% active;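 active = normalized GFP-positive differentiation at or above the plate's own cutoff, the solvent-only control mean plus 3 SD; inconclusive = no clear call, values can overlap the other calls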;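 note: cells exposed to compound for four days before flow analysis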
Rpn11 inh – blocks the human proteasome subunit Rpn11 | human 26S proteasome, Ub4-pepOG fluorescence polarization; 20S core pre-blocked with epoxomicin | inhibition, % at 20 µM | 360,000 tested, 0.59% active | AID 588493;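 active = inhibition at 20 µM, scaled to each plate's controls, above about 33%, limit read from the data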
TPT1 inh – inhibitors of Candida albicans tRNA 2'-phosphotransferase TPT1 | recombinant caTPT1, FP RNA substrate dephosphorylation | inhibition, % at 5 µM | 300,000 tested, 0.81% active | AID 1962;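 active = inhibition above the mean of all tested compounds plus 3 SD, set per screening campaign, cut at about 24% in these data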;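 note: plate controls were DMSO alone for no effect and ferristatin control at 100 nM for full effect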
Rpn11 confirm – confirmation of human proteasome Rpn11 inhibitors; shares compounds with Rpn11 inh; purified human 26S proteasome, Ub4-pepOG fluorescence polarization; proteasome pretreated with epoxomicin; 1,900 tested, 29% active; inhibition, % at 20 µM
MMP-2 counter – MMP-2 (human) inhibition counter-screen. shares compounds with Rpn11 inh. recombinant MMP-2, FRET peptide cleavage fluorescence. inhibition, % at 20 µM. 1,900 tested, 4% active. AID 602330;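 note: human MMP-2 activated beforehand with APMA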
Target sequence (P08253 whole entry, looked up): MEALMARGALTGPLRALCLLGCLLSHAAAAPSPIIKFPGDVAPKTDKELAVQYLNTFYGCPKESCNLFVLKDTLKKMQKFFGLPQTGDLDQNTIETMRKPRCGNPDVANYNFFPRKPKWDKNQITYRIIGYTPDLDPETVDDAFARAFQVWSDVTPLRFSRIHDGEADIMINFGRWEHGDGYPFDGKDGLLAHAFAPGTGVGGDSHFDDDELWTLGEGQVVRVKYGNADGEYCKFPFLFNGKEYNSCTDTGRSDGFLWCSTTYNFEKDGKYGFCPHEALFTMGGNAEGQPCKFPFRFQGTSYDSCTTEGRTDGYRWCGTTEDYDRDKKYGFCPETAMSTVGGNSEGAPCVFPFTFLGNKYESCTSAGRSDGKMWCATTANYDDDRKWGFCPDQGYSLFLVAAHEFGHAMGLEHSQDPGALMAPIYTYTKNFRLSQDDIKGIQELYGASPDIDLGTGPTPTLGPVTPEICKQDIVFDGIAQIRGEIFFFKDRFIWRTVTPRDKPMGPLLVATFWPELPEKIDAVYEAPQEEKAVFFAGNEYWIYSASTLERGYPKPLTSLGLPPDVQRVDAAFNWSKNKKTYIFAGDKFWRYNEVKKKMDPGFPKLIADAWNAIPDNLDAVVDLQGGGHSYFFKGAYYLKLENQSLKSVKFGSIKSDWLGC
Thrombin inh – counter-screen for RPN11 inhibitors: inhibition of bovine thrombin | 1,900 tested, 13% active | shares compounds with Rpn11 inh | bovine thrombin cleavage of Ub4-pepOG, fluorescence polarization | inhibition, % at 20 µM | AID 602333;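 active = mean inhibition at least 40% at 20 µM, or signal 3 deviations below plate average, so some actives read negative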;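 note: plate controls were thrombin with DMSO for no effect and buffer wells lacking thrombin for full effect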
An asterisk follows results filed as active; i = inactive; ? = inconclusive; / = no result shown; + = active, no number; ! = a repeat was not active. Cut-off read from the data, not from the text of the source, unless noted: active = inhibition above about 40%; inactive = the rest.

SMILES	HNF4A DNA FP	Myeloid diff MLP	Rpn11 inh	TPT1 inh	Rpn11 confirm	MMP-2 counter	Thrombin inh
CCOC(=O)c1c(C)[nH]c(C(=O)OCC(=O)N(CC(C)C)c2c(N)n(Cc3ccccc3)c(=O)[nH]c2=O)c1C	18	i	60*	15	104*	-1	69*
CSCC[C@H](CO)NC(=O)[C@H]1O[C@@H](n2cnc3c(N)ncnc32)[C@H](O)[C@@H]1O	1	i	0	/	/	/	/
CCOc1cc(/C=C2\SC(N)=NC2=O)ccc1O	6	i	43*	10	22	7	12
COc1cc(Cl)cc(/C=N\NC(=O)c2ccc3c(c2)OCO3)c1O	6	i	97*	/	134*	23	76*
CCCOc1ccc(-c2nnn(CC(=O)c3c[nH]c4ccccc34)n2)cc1	11	i	50*	16	34	-43	-19
Cc1cc(NC(=O)c2cccc(S(=O)(=O)N(C)C)c2)n(-c2ccccn2)n1	2	i	92*	0	-2	-16	-18
CN(C)c1ccc(NC(=O)CN2CCN(CC(=O)Nc3ccc(F)cc3)CC2)cc1	-1	i	4	-1	/	/	/
CC1(C(=O)NS(=O)(=O)c2ccccc2)CCN1C(=O)CC1CC1 (stereo not given)	-1	i	2	/	/	/	/
Cc1ccc(C)c(OCCn2cc(/C=C(/C#N)C(=O)NCC3CCCO3)c3ccccc32)c1 (stereo not given)	1	i	100*	10	72*	-1	28
CCN1CCc2c(sc(NC(=O)CN3C(=O)c4ccccc4C3=O)c2C(N)=O)C1	0	i	5	1	/	/	/
O=C(O)c1cc(-c2cccc(Cl)c2)nc2nc(N3CCCCC3)sc12	-2	i	-3	-2	/	/	/
CN1/C(=C\C(=O)COC(=O)Cn2nnc(-c3ccccc3)n2)C(C)(C)c2ccccc21	20	+	40*	-6	45*	2	6
O=C(NC12CC3CC(CC(C3)C1)C2)N1CCC(O)CC1	16	i	111*	-6	-18	-55	-14
Cc1ccc(OCC(=O)NNC(=O)CSc2ncnc3sc(C)c(C)c23)cc1	3	i	116*	-2	57*	68*	-10
CC1(C)Cc2c(C#N)c(SCCC#N)nc(N3CCOCC3)c2CS1	-5	i	67*	-1	3	-19	-2
O=C(Cn1cc(/C=N/NC(=O)c2ccccc2Br)c2ccccc21)Nc1ccc(F)cc1	0	i	6	0	/	/	/
CCCCCCSc1ccc(-c2nc3cc(C)ccn3c2NC2CCCCC2)cc1	27	i	58*	/	20	-15	6
COC(=O)C1(C(=O)OC)C[C@H](c2cccs2)N(Cc2ccccc2OC)[C@@H]1c1ccc(F)cc1	-3	i	/	/	/	/	/
N#CC(=C=[N-])c1nc2ccccc2nc1-[n+]1ccccc1	32	i	45*!	2	-8	-28	-3
CCCCCCCCCCOC(=O)Cn1c(COc2cccc(C)c2)[n+](C)c2ccccc21	4	i	40*	4	9	-3	-33
CCOC(=O)c1ccc(CSc2nnc(N)s2)cc1	2	i	2	-2	/	/	/
O=C(N/N=C\c1ccc(-c2ccc([N+](=O)[O-])cc2)o1)C1COc2ccccc2O1 (stereo not given)	10	i	39*	22	46*	5	-23
CCCCC(CC)Cn1c(N)c(C#N)c2nc3ccccc3nc21 (stereo not given)	8	i	33	1	/	/	/
CCOC(=O)C(CC)n1nc(C)n2c(cc3occc32)c1=O (stereo not given)	0	i	5	0	/	/	/
Cc1[nH]c2c([N+](=O)[O-])cccc2c1C	-5	i	-3	0	/	/	/
SMILES	HNF4A DNA FP	Myeloid diff MLP	Rpn11 inh	TPT1 inh	Rpn11 confirm	MMP-2 counter	Thrombin inh
Nc1[nH]c(C(=O)c2ccccc2)c(-c2cccnc2)c1C(=O)NC1CCCCC1	-4	i	/	/	/	/	/
Oc1ccc(CN2CCCc3ccccc32)c2cccnc12	-1	i	44*	-4	-11	-3	-14
CN(C)c1ccc(/C=C2/C=C(c3ccc4c(c3)CCCC4)OC2=O)cc1	45*	i	69*	6	-6	-50	-14
CN(C(=O)COc1cccc(C#N)c1)C1CCS(=O)(=O)C1 (stereo not given)	-3	i	-1	/	/	/	/
CCCC(=O)NC(C)c1nc2ccccc2n1C(C)C (stereo not given)	4	i	1	0	/	/	/
O=C(Nc1ccc(Cl)c(Cl)c1)Nc1nnc(-c2ccncc2)s1	-66	i	161*	2	21	-45	12
COc1ccc(NC(=O)Nc2nnc(Cc3ccc(F)cc3)s2)cc1	16	i	59*	/	27	2	27
COCCCn1cnnc1SCc1nc2sc(C(C)=O)c(C)c2c(=O)[nH]1	8	i	51*	16	10	-52	23
COC(=O)c1c(NC(=O)C(C)(C)C)sc2c1CCN(Cc1ccccc1)C2	4	i	-1	-2	/	/	/
Cc1cccc(NC(=O)c2ccc3c(c2)CCN3S(C)(=O)=O)c1	1	i	-3	/	/	/	/
CCOC(=O)c1c(C)[nH]c(C(=O)NNC(=O)c2ccccc2)c1C	-2	i	-5	1	/	/	/
Cc1ccc(-n2nc3c(N4CCC(C(=O)N5CCCCCC5)CC4)nnc(C)c3c2C)cc1	5	?	14	8	/	/	/
Cn1c(SCc2ccc(F)cc2Cl)nc2ccccc2c1=O	-2	i	0	/	/	/	/
Clc1cccc(CNc2nc(-c3cccnc3)nc3ccccc23)c1	5	i	54*	/	4	-60	-17
Cn1nc([N+](=O)[O-])nc1Sc1cccc2cccnc12	-5	i	46*	-2	8	-33	-11
O=C(Nc1ccccc1)C(=O)c1c[nH]c2ccccc12	-2	i	1	2	/	/	/
COc1cc(/C=C(\C#N)c2ccccn2)ccc1OCc1ccccc1Cl	2	i	-2	1	/	/	/
O=C(O)c1ccc(N/N=C/c2ccc(-c3cccc(Cl)c3)o2)cc1	1	i	10	3	/	/	/
CCC1CCCCN1C(=O)COc1ccc(S(=O)(=O)N2CCOCC2)cc1Cl (stereo not given)	-2	i	-2	/	/	/	/
COC(=O)[C@@H]1ON2OCC(C)=C3CCCC[C@@]32[C@H]1C(=O)OC	0	i	/	/	/	/	/
CCOC(=O)/C(C#N)=N/Nc1ccccc1OC	1	i	40*	9	-7	-20	-11
COc1ccc2[nH]cc(CCNC(=O)c3ccccc3Cl)c2c1	1	i	59*	-39	-25	-24	-24
O=C(N/N=C/c1ccc(-c2cccc([N+](=O)[O-])c2)o1)c1cccs1	1	i	4	-3	/	/	/

Source: PubChem (several laboratories)
